In PubChem BioAssay (NCI):
“And” between values parts separate entries of the source, which are not always exact repeats. Identical values can stand only once. Compounds without any hit were thinned out: in the full panel of roughly 83,000, 20% have a hit.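 48-hour exposure, single concentration, 96-well plates; percent growth endpoint where 0 means no net growth. Active: below 10.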 The source made the active and inactive calls.

What was measured:
Test in all cases: NCI-60 one-dose screen, 48 h (100 = growth as untreated, 0 = no growth, -100 = all killed)
Conditions in all cases: 10 µM unless noted
[1] = tested on: SR leukemia
[2] = tested on: RPMI-8226 leukemia
[3] = tested on: OVCAR-8 ovarian
[4] = tested on: OVCAR-5 ovarian
[5] = tested on: OVCAR-4 ovarian
[6] = tested on: SK-OV-3 ovarian
[7] = tested on: IGROV1 ovarian
[8] = tested on: OVCAR-3 ovarian
[9] = tested on: HS 578T breast
[10] = tested on: NCI/ADR-RES ovarian
[11] = tested on: T-47D breast
[12] = tested on: BT-549 breast
[13] = tested on: MDA-MB-435 melanoma
[14] = tested on: SW-620 colon
[15] = tested on: MCF7 breast
[16] = tested on: HCT-116 colon
[17] = tested on: HCC-2998 colon
[18] = tested on: KM12 colon
[19] = tested on: MDA-MB-468 breast

Measured: growth

NC1(c2ccc(-c3ccc4ncnc(NCc5ccccc5)c4c3)cn2)COC1
inactive: [1] 101% and 92.4% | [2] 117% and 110% | [3] 113% and 117% | [4] 102% and 103% | [5] 106% and 109% | [6] 143% and 109% | [7] 116% and 108% | [8] 106% and 74.8% | [9] 105% | [10] 104% and 107% | [11] 108% and 107% | [12] 109% and 106% | [13] 106% and 107% | [14] 114% and 106% | [15] 102% and 99.5% | [16] 109% and 116% | [17] 117% and 113% | [18] 101% and 88.5% | [19] 102% and 103%

O=C1c2cccc3c(N4CCN(c5ccccc5)CC4)ccc(c23)C(=O)N1c1cccc(-c2nn(-c3ccccc3)cc2-c2nc3ccccc3s2)c1
inactive: [1] 90.9% | [2] 95.9% | [3] 106% | [4] 108% | [5] 99.9% | [6] 97.6% | [7] 73.9% | [8] 98% | [9] 102% | [10] 98.3% | [11] 114% | [12] 126% | [13] 106% | [14] 98% | [15] 81.2% | [16] 101% | [17] 115% | [18] 104% | [19] 96.9%

CN(C)c1nc(NCCNS(=O)(=O)c2ccc(C3=Nc4c(N)nc(N)nc4NC(c4ccc(Cl)cc4)C3)cc2)nc(N2CCOCC2)n1 (stereo not given)
active: [19] 6.95%
inactive: [1] 31.9% | [2] 21.4% | [3] 64.3% | [4] 82.7% | [5] 66.9% | [6] 75.9% | [7] 45% | [8] 65.5% | [9] 45.2% | [10] 85.7% | [11] 43% | [12] 35.4% | [13] 60.1% | [14] 82.8% | [15] 22.4% | [16] 30.9% | [17] 39.3% | [18] 52.9%

Cn1cc(-c2cc3nc(-c4cn(C)c5ncc(Br)cc45)cc(N)n3n2)c2cc(F)ccc21
active: [1] -23.7% | [5] 3.36% | [11] 2.75% | [16] -44.1% | [17] -14.5% | [19] -47.4%
inactive: [2] 32.9% | [3] 10.5% | [4] 31.8% | [6] 75% | [7] 19.8% | [8] 20.3% | [9] 35% | [10] 10.5% | [12] 44.9% | [13] 39.8% | [14] 26.6% | [15] 27% | [18] 19.1%

O=C1c2cccc3c(N4CCN(Cc5ccccc5)CC4)ccc(c23)C(=O)N1c1cccc(-c2nn(-c3ccccc3)cc2-c2nc3ccccc3s2)c1
inactive: [1] 87.3% | [2] 103% | [3] 115% | [4] 107% | [5] 105% | [6] 102% | [7] 89.5% | [8] 102% | [9] 106% | [10] 104% | [11] 97.6% | [12] 114% | [13] 108% | [14] 101% | [15] 88.6% | [16] 100% | [17] 127% | [18] 108% | [19] 95.7%

COc1cc(CNC(=O)C[C@H](C)CCC=C(C)C)ccc1OCc1cn(-c2ccccc2F)nn1
inactive: [1] 73.4% | [2] 81.8% | [3] 66.5% | [4] 94.9% | [5] 71.4% | [6] 43.6% | [7] 81.9% | [8] 105% | [9] 39.5% | [10] 54.8% | [11] 60.6% | [12] 71% | [13] 100% | [14] 92.7% | [15] 66.9% | [16] 60.2% | [17] 101% | [18] 99.3% | [19] 57.7%

Cn1cc(-c2cc(N)n3nc(-c4c[nH]c5ccc(F)cc45)cc3n2)c2cc(Br)cnc21
active: [1] -23.5% | [16] -26.9% | [18] 3.18%
inactive: [2] 19.2% | [3] 42.8% | [4] 74.2% | [5] 71.6% | [6] 104% | [7] 70.7% | [8] 109% | [9] 86.4% | [10] 56% | [11] 54.5% | [12] 92.6% | [13] 78.8% | [14] 17.2% | [15] 47.1% | [17] 13.8% | [19] 20.7%

COc1ccc2c(c1)C(Sc1ccc(F)cc1)c1c(nc(N)c(C#N)c1N)O2 (stereo not given)
inactive: [1] 38% | [2] 71.7% | [3] 90.1% | [4] 122% | [5] 97.8% | [6] 122% | [7] 70.6% | [8] 128% | [9] 85.5% | [10] 95.3% | [11] 79% | [12] 62.1% | [13] 91% | [14] 84.7% | [15] 67.5% | [16] 79.9% | [17] 114% | [18] 85% | [19] 99.6%

CCc1ccccc1-c1nc(CN[C@@H]2C[C@@H]3C[C@H]([C@H]2C)C3(C)C)c(C)o1
active: [1] -15.6% | [2] -13.9% | [3] -66.4% | [4] -87.4% | [5] -42.9% | [6] -79.8% | [7] -85% | [8] -61.6% | [9] -43.4% | [10] -78.4% | [11] -60.3% | [12] -89.7% | [13] -79.5% | [14] -43.5% | [15] -84.4% | [16] -82.4% | [17] -83.9% | [18] -87.4% | [19] -83.4%

O=C1Nc2ccc(F)cc2/C1=C/C(=O)c1cc2ccccc2oc1=O
inactive: [1] 42.1% | [2] 78.8% | [3] 105% | [4] 113% | [5] 89.1% | [6] 88.7% | [7] 105% | [8] 85.9% | [9] 101% | [10] 103% | [11] 93.4% | [12] 116% | [13] 103% | [14] 20.9% | [15] 69.4% | [16] 88.7% | [17] 121% | [18] 101% | [19] 22.3%

N/C(=N\c1nc2ccccc2s1)NC(=O)Nc1ccccc1[N+](=O)[O-]
active: [2] 2.19% | [3] -18.8% | [6] 2.97% | [8] -7.53% | [10] -11.3% | [13] -45.1% | [16] 0.0336% | [17] 8.25% | [18] 1.31% | [19] -0.807%
inactive: [1] 13.6% | [4] 10.9% | [5] 34.9% | [7] 20.2% | [9] 41.5% | [11] 34.1% | [12] 10.5% | [14] 31% | [15] 12.8%

CNc1nc2ccccc2n2c(-c3ccc(O)c(O)c3)cnc12
inactive: [3] 11.9% | [4] 14.9% | [5] 34.7% | [6] 16.5% | [11] 42.2% | [14] 24.6% | [17] 19.9%
active: [1] 6.32% | [2] 9.2% | [7] 7.31% | [8] -5.33% | [9] 1.79% | [10] 6.86% | [12] -22.3% | [13] -9.22% | [15] 4.34% | [16] 2.74% | [18] -0.402% | [19] 5.66%

COc1ccc(NC(=O)Cn2c(/C=C/c3cccc(OC)c3)nc3ccccc3c2=O)cc1
inactive: [1] 77.6% | [2] 41.1% | [3] 10.4% | [4] 40% | [6] 44.8% | [7] 37.7% | [8] 28.5% | [10] 35.4% | [12] 73.8% | [13] 59.1% | [14] 41.2% | [15] 30.4% | [16] 13.9% | [17] 92.5% | [18] 82.5% | [19] 71.4%
active: [5] -30.1% | [9] 9.48% | [11] -15%

COc1cc(C2C(C(=O)OCc3ccccc3)=C(C)Nc3nc4ccccc4n32)cc(OC)c1OC (stereo not given)
inactive: [1] 11.3% | [2] 48.8% | [3] 13.5% | [4] 45.5% | [6] 25.6% | [7] 44.1% | [8] 12.1% | [9] 14% | [11] 55.6% | [12] 14.2% | [14] 31.4% | [17] 27.8% | [18] 38%
active: [5] 1.46% | [10] 6.58% | [13] -34.7% | [15] 7.08% | [16] 2.8% | [19] -38%

COc1cc(CNC(=O)C[C@H](C)CCC=C(C)C)ccc1OCc1cn(-c2ccc(Cl)c(Cl)c2)nn1
inactive: [1] 27.1% | [2] 77.6% | [3] 46.3% | [4] 86.4% | [5] 53.4% | [6] 99% | [7] 83.1% | [8] 60.1% | [9] 57% | [10] 36.5% | [11] 33.6% | [12] 71.7% | [13] 91.3% | [14] 29.9% | [15] 49.6% | [16] 29.8% | [17] 93.5% | [18] 82.7% | [19] 55%
